In PubChem BioAssay (EPA / NIEHS):
Values joined by “and” are separate entries in the source; they are usually repeats but may differ in a detail not shown here. Equal values may be shown once. The source holds several records for some structures; these can differ, active in one and inactive in another. Active and inactive are the calls of the source. Rule for the calls: active = hit-call score of the fitted dose curve at least 0.9, where 1 is the maximum; inactive = score below 0.9.

Legend:
[1] = ATG_M_32_CIS: Attagene CIS-FACTORIAL HepG2 Assay for M32 Transcription Factor (Internal Marker) (AID 2282949); conditions: HepG2 Attagene cis-factorial M32 reporter, mRNA; actives raise or lower the signal;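 note: background control marker of the multiplexed CIS panel rather than a real target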
Method in brief: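 Fluorescent capillary electrophoresis peaks of HpaI-digested, FAM-labelled RT-PCR reporter products give the signal. Source: transiently transfected human liver HepG2 cells, 24 h after chemical dosing; bidirectional fitting against DMSO.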

[2] = ATG_M_06_CIS: Attagene CIS-FACTORIAL HepG2 Assay for M06 Transcription Factor (Internal Marker) (AID 2282950); conditions: HepG2 Attagene CIS-FACTORIAL M06 internal marker reporter; actives raise or lower the signal
Method in brief: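 HepG2 cells transiently transfected with cis-regulated multiple reporter transcription units were exposed to chemical for 24 h; reporter mRNA was quantified by RT-PCR, 6-FAM primer labelling, HpaI digestion and capillary electrophoresis, fitted bidirectionally against DMSO.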

[3] = biological target: Hypoxia-inducible factor 1-alpha (Homo sapiens) (UniProt Q16665); test: ATG_HIF1a_CIS: Attagene CIS-FACTORIAL HepG2 Assay for human Hypoxia Inducible Factor 1 (HIF1A) (AID 2282951); conditions: HepG2 Attagene cis-factorial HIF1a reporter transcription; actives raise or lower the signal
Method in brief: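 Measures endogenous transcription-factor activity through cis-regulated reporter mRNA in HepG2. Cells dosed 24 h; transcripts quantified by RT-PCR with 6-FAM-labelled products separated by capillary electrophoresis; DMSO serves as negative control.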

[4] = biological target: Hepatocyte nuclear factor 6 (Homo sapiens) (UniProt Q9UBC0); test: ATG_HNF6_CIS: Attagene CIS-FACTORIAL HepG2 Assay for human Hepatocyte Nuclear Factor 6 (HNF6) (AID 2282952); conditions: HepG2 Attagene cis-factorial HNF6 reporter transcription; actives raise or lower the signal
Method in brief: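 HepG2 cells transiently transfected with cis-element-driven multiple reporter transcription units, dosed 24 h; reporter mRNA quantified by RT-PCR, FAM primer extension, HpaI digestion and capillary electrophoresis; bidirectional fit versus DMSO baseline.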

[5] = biological target: Heat shock factor protein 1 (Homo sapiens) (UniProt Q00613); test: ATG_HSE_CIS: Attagene CIS-FACTORIAL HepG2 Assay for human Heat Shock Transcription Factor 1 (HSE) (AID 2282953); conditions: HepG2 HSE cis-reporter, Attagene RNA transcription; actives raise or lower the signal
Method in brief: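 HepG2 cells transiently transfected with multiple reporter transcription units under cis-regulatory promoter control, measuring endogenous transcription factor activity. After 24 h chemical exposure, reporter mRNA quantified by RT-PCR, fluorescent labelling, HpaI digestion and capillary electrophoresis; bidirectional fit versus DMSO.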

[6] = ATG_MRE_CIS: Attagene CIS-FACTORIAL HepG2 Assay for human Metal Responsive Element (MRE) (AID 2282954); conditions: HepG2 MRE cis-reporter transcription, Attagene multiplex; actives raise or lower the signal
Method in brief: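 HepG2 cells transiently transfected with cis-element-driven reporter units; mRNA measured 24 h after dosing. Reporter transcripts quantified by RT-PCR, FAM labelling, HpaI digestion and capillary electrophoresis; bidirectional fit versus DMSO.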

[7] = ATG_PBREM_CIS: Attagene CIS-FACTORIAL HepG2 Assay for human Phenobarbital-responsive Enhancer Module (PBREM) (AID 2282955); conditions: HepG2 PBREM cis-reporter, Attagene multiplexed transcription; actives raise or lower the signal
Method in brief: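 Fluorescence of labelled reporter cDNA fragments, resolved by capillary electrophoresis, gives mRNA induction in transfected HepG2 cells treated for 24 h; DMSO serves as negative control and baseline.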

[8] = biological target: Paired box protein Pax-6 (Homo sapiens) (UniProt P26367); test: ATG_Pax6_CIS: Attagene CIS-FACTORIAL HepG2 Assay for human Paired Box 6 (PAX6) (AID 2282956); conditions: HepG2 CIS-FACTORIAL PAX6 reporter transcription, RNA readout; actives raise or lower the signal
Method in brief: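 HepG2 cells transiently transfected with cis-promoter-driven multiplexed reporter units sensing endogenous transcription factor activity; 24 h chemical exposure. Reporter mRNA quantified by RT-PCR, 6-FAM labelling, HpaI digestion and capillary electrophoresis; bidirectional fit versus DMSO baseline.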

[9] = ATG_PXRE_CIS: Attagene CIS-FACTORIAL HepG2 Assay for human Pregnane X Receptor Element (PXRE) (AID 2282957); conditions: HepG2 Attagene CIS-FACTORIAL PXRE reporter, mRNA; actives raise or lower the signal
Method in brief: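 HepG2 cells transiently transfected with cis-regulated multiple reporter transcription units; endogenous factor activity measured as reporter mRNA 24 h after dosing. RT-PCR, fluorescent primer extension, HpaI digestion, capillary electrophoresis; bidirectional fit versus DMSO baseline.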

[10] = ATG_PPRE_CIS: Attagene CIS-FACTORIAL HepG2 Assay for human Peroxisome Proliferator-activated Response Element (PPRE) (AID 2282958); conditions: HepG2 PPRE cis-element reporter, Attagene transcription factor profiling; actives raise or lower the signal
Method in brief: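 Cells are first transfected transiently with the multiplexed reporter library, then dosed for 24 h. Total RNA is reverse-transcribed, amplified, fluorescently end-labeled and HpaI-cut before capillary electrophoresis; activity is fitted bidirectionally against DMSO controls.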

[11] = ATG_Sox_CIS: Attagene CIS-FACTORIAL HepG2 Assay for human SRY-box transcription factor (SOX) (AID 2282960); conditions: HepG2 Attagene cis-factorial SOX reporter, mRNA; actives raise or lower the signal
Method in brief: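 Transient MRTU transfection of HepG2; 24 h compound incubation; TriZol RNA, oligo(dT) RT, PCR, 6-FAM primer extension, HpaI cut, CE. Bidirectional fit, DMSO = baseline.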

[12] = biological target: Transcription factor Sp1 (Homo sapiens) (UniProt P08047); test: ATG_Sp1_CIS: Attagene CIS-FACTORIAL HepG2 Assay for human Specificity Protein 1 (Sp1) (AID 2282961); conditions: HepG2 Sp1 cis-reporter transcription, actives raise or lower the signal
Method in brief: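 Endogenous Sp1 activity was gauged in human liver HepG2 cells bearing transfected reporter units under a cis-regulating promoter. After 24 h dosing, reporter mRNA was quantified by RT-PCR with capillary electrophoresis, and activity fitted bidirectionally versus DMSO.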

[13] = ATG_SREBP_CIS: Attagene CIS-FACTORIAL HepG2 Assay for human Sterol Regulatory Element Binding (SREBP) (AID 2282962); conditions: HepG2 Attagene cis-factorial SREBP reporter, mRNA; actives raise or lower the signal
Method in brief: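 HepG2 cells transiently transfected with multiplexed cis-promoter reporter units sensing endogenous transcription factors; reporter mRNA measured 24 h after dosing by RT-PCR, 6-FAM labeling, HpaI digestion and capillary electrophoresis. Bidirectional fit versus DMSO.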

[14] = biological target: Signal transducer and activator of transcription 3 (Homo sapiens) (UniProt P40763); test: ATG_STAT3_CIS: Attagene CIS-FACTORIAL HepG2 Assay for human Signal Transducer and Activator of Transcription 3 (STAT3) (AID 2282963); conditions: HepG2, Attagene cis-factorial STAT3 reporter transcription; actives raise or lower the signal
Method in brief: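 HepG2 cells transiently transfected with multiple cis-element-driven reporter units report endogenous transcription factor activity. After 24 h compound exposure, reporter mRNA is measured by RT-PCR, 6-FAM labelling, HpaI digestion and capillary electrophoresis. Fitted bidirectionally versus DMSO.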

[15] = ATG_TA_CIS: Attagene CIS-FACTORIAL HepG2 Assay for human TA Basal Promoter (AID 2282964); conditions: HepG2 Attagene CIS-factorial TA basal promoter reporter; actives raise or lower the signal
Method in brief: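 HepG2 cells transiently transfected with multiplexed cis-promoter reporter units, dosed 24 h. Reporter mRNA measured by RT-PCR, 6-FAM labelling, HpaI digestion and capillary electrophoresis; bidirectional fit versus DMSO baseline, serving as background control.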

[16] = ATG_TCF_b_cat_CIS: Attagene CIS-FACTORIAL HepG2 Assay for human T-Cell-Factor with beta-catenin (TCF/b-cat) (AID 2282965); conditions: HepG2 TCF/beta-catenin cis-reporter transcription, actives raise or lower the signal
Method in brief: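 Cells of the HepG2 line carry transiently transfected reporter units whose promoters respond to endogenous factors. Twenty-four hours post-dosing, reporter mRNA induction is measured by fluorescent RT-PCR and capillary electrophoresis, with DMSO as baseline.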

[17] = ATG_TAL_CIS: Attagene CIS-FACTORIAL HepG2 Assay for human TAL Basal Promoter (AID 2282966); conditions: HepG2 Attagene cis-factorial TAL promoter reporter; actives raise or lower the signal;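 note: background control endpoint measuring basal TAL promoter reporter mRNA not a specific factor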
Method in brief: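 HepG2 cells were transiently transfected with promoter-driven multiplexed reporter units and dosed for 24 h. Reporter mRNA was measured by RT-PCR with capillary electrophoresis fluorescence; bidirectional fits used DMSO as baseline, serving as a background control.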

[18] = ATG_TGFb_CIS: Attagene CIS-FACTORIAL HepG2 Assay for human Transforming Growth Factor (TGF) (AID 2282967); conditions: HepG2 Attagene CIS TGFb reporter, mRNA transcription; actives raise or lower the signal
Method in brief: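 HepG2 cells transiently transfected with cis-promoter-driven multiplexed reporter units; 24 h compound exposure. Reporter mRNA measured by RT-PCR, 6-FAM labeling, HpaI digestion and capillary electrophoresis; bidirectional fit versus DMSO baseline.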

[19] = ATG_VDRE_CIS: Attagene CIS-FACTORIAL HepG2 Assay for human Vitamin D Receptor Element (VDRE) (AID 2282968); conditions: HepG2 VDRE cis-reporter transcription, actives raise or lower the signal
Method in brief: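 Transiently transfected HepG2 cells carrying cis-regulated reporter transcription units were exposed for 24 h. Reporter mRNA was measured by RT-PCR with fluorescent labelling and capillary electrophoresis, and fitted in both directions against DMSO.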

[20] = ATG_RORE_CIS: Attagene CIS-FACTORIAL HepG2 Assay for human RAR-related Orphan Receptor Element (RORE) (AID 2282959); conditions: HepG2 Attagene cis-factorial RORE reporter, mRNA; actives raise or lower the signal
Method in brief: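 Cells were HepG2 carrying transfected cis-regulated reporter constructs, dosed for 24 hours. Total RNA was reverse-transcribed and reporter cDNA amplified, fluorescently labeled and sized by capillary electrophoresis. Activity was fitted bidirectionally relative to DMSO.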

Measured: AC50

Chain of Hypoxia-inducible factor 1-alpha (Homo sapiens) (Q16665 whole entry, looked up): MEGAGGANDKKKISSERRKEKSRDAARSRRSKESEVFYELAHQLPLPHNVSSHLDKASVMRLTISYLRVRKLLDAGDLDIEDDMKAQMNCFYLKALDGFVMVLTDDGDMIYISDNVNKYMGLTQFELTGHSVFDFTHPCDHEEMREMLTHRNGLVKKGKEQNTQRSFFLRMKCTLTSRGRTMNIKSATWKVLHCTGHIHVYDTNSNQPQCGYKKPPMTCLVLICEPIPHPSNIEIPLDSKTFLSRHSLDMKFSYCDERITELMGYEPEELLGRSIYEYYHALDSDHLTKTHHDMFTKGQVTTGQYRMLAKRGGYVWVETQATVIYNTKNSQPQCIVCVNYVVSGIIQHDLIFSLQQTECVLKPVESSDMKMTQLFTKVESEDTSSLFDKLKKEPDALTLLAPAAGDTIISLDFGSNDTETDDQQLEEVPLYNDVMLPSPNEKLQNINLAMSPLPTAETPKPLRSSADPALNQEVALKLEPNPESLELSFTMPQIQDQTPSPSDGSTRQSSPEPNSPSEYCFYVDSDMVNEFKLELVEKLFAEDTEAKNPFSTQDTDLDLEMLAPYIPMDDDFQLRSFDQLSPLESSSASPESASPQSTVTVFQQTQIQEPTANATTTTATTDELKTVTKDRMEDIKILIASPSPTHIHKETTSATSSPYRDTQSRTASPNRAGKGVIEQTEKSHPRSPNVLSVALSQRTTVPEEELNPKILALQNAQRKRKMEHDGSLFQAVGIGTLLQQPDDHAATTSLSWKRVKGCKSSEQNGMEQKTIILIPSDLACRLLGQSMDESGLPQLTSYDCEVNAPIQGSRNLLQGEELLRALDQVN
Chain of Hepatocyte nuclear factor 6 (Homo sapiens) (Q9UBC0 whole entry, looked up): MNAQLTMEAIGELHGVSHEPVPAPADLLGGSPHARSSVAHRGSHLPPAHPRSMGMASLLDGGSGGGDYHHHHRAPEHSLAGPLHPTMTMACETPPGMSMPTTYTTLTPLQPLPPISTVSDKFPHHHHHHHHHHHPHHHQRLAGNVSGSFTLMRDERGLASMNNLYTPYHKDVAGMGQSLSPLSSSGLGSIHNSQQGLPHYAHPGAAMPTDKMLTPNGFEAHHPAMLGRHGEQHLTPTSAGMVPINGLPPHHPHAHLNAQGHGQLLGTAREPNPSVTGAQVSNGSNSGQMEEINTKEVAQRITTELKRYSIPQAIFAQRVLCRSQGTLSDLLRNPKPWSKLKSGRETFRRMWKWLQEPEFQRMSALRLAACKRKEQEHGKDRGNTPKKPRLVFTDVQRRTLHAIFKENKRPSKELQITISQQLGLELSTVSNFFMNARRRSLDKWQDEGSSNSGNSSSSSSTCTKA
Chain of Heat shock factor protein 1 (Homo sapiens) (Q00613 whole entry, looked up): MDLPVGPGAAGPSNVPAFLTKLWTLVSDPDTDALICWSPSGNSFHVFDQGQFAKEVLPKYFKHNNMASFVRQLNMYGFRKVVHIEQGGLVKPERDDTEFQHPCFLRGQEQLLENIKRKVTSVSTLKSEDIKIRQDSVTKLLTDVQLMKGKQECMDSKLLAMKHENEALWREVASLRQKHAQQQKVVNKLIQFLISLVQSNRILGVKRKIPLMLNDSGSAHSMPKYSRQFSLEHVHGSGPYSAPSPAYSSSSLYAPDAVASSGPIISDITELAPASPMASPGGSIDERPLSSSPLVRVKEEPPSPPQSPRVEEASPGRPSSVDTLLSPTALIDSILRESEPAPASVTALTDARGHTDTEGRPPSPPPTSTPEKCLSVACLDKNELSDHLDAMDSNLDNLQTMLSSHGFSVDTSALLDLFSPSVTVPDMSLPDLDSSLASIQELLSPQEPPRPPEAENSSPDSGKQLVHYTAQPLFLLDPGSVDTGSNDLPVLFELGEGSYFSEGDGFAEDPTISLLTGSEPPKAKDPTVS
Chain of Transcription factor Sp1 (Homo sapiens) (P08047 whole entry, looked up): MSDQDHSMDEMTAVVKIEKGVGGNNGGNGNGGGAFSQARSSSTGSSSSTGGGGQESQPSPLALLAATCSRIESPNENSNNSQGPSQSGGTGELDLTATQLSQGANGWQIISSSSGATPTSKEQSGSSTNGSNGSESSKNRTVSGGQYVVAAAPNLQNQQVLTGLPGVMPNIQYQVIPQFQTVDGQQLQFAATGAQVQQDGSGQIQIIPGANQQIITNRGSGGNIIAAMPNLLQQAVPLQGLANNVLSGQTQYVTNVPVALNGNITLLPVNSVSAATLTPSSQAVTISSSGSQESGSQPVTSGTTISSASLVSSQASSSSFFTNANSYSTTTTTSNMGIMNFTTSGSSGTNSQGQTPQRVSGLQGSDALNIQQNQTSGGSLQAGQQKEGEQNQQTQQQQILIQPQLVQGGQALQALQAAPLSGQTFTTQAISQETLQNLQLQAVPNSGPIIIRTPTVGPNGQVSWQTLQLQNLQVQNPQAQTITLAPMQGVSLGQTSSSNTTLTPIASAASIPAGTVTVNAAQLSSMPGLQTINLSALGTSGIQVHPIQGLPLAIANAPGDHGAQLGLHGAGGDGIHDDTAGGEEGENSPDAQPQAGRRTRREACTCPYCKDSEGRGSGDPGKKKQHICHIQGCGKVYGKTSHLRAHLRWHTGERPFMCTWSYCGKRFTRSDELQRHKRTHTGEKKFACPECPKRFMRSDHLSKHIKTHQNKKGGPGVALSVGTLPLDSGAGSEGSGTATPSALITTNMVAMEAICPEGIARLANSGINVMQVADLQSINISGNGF
Chain of Signal transducer and activator of transcription 3 (Homo sapiens) (P40763 whole entry, looked up): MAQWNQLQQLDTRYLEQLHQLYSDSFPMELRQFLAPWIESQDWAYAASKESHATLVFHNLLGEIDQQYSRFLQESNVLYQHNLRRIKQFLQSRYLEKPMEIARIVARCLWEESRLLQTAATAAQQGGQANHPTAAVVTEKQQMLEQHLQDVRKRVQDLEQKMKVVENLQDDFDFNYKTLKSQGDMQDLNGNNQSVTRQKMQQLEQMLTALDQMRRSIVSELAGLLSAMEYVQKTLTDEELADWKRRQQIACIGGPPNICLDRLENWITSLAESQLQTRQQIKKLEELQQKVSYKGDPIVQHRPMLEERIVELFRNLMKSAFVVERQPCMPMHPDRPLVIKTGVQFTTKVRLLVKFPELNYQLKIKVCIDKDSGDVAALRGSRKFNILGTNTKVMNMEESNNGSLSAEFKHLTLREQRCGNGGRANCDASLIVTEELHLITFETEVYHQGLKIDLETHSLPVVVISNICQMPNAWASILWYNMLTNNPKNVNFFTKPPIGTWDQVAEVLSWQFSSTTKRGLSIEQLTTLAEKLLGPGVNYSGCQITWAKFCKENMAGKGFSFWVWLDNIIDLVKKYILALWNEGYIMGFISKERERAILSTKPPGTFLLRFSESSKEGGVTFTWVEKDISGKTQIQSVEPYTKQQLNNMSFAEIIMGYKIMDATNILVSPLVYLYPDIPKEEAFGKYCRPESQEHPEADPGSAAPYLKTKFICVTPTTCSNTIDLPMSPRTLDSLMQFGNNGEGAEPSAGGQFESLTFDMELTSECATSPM
Chain of Paired box protein Pax-6 (Homo sapiens) (P26367 whole entry, looked up): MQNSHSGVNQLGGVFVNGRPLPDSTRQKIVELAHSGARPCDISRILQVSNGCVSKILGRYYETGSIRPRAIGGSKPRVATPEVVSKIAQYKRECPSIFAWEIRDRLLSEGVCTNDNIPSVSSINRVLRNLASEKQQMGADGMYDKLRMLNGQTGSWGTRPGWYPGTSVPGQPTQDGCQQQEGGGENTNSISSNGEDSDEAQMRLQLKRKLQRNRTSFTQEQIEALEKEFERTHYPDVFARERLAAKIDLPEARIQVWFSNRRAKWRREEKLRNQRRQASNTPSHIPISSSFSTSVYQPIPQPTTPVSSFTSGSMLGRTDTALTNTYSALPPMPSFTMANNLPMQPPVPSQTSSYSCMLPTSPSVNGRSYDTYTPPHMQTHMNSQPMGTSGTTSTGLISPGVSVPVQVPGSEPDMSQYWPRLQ

CCOC(=O)c1nc(C(Cl)(Cl)Cl)n(-c2ccc(Cl)cc2Cl)n1
inactive: [2] | [3] | [8] | [10] | [11] | [14] | [16] | [19]
active: [1] 63.9 µM | [4] 160 µM | [5] 65.8 µM | [6] 74.7 µM | [7] 100 µM | [9] 2.06 µM | [12] 54.6 µM | [13] 27.7 µM | [15] 173 µM | [17] 118 µM | [18] 27.8 µM

COc1cc(OC)nc(NC(=O)NS(=O)(=O)Nc2ccccc2C(=O)N(C)C)n1
inactive: [1] | [2] | [3] | [4] | [5] | [6] | [7] | [8] | [9] | [10] | [20] | [11] | [12] | [14] | [15] | [16] | [17] | [19]

FC(F)(F)C(F)(F)C(F)(F)Br
inactive: [1] | [2] | [3] | [4] | [5] | [6] | [7] | [8] | [9] | [20] | [11] | [12] | [13] | [14] | [15] | [16] | [17] | [18] | [19]

O=C(Nc1cccc([N+](=O)[O-])c1)c1cc2ccccc2cc1O
active: [7] 3.64 µM | [9] 6.79 µM | [20] 5.99 µM
inactive: [1] | [2] | [3] | [4] | [5] | [6] | [8] | [11] | [12] | [13] | [14] | [15] | [16] | [17] | [19]

CCC(C)c1ccccc1O (stereo not given)
inactive: [1] | [2] | [3] | [4] | [5] | [6] | [7] | [8] | [10] | [12] | [13] | [14] | [15] | [16] | [17] | [18] | [19]
active: [9] 27.4 µM and 30.9 µM | [16] 164 µM | [19] 74.6 µM

OCC(F)(F)C(F)(F)C(F)(F)C(F)(F)C(F)(F)C(F)(F)C(F)(F)C(F)(F)C(F)(F)C(F)(F)C(F)(F)F
inactive: [1] | [2] | [3] | [4] | [5] | [6] | [7] | [8] | [9] | [10] | [12] | [13] | [14] | [15] | [16] | [18] | [19]

CC(C)CCOCCC(C)C
inactive: [1] | [2] | [3] | [4] | [5] | [6] | [7] | [8] | [9] | [10] | [20] | [11] | [12] | [13] | [14] | [15] | [16] | [18] | [19]
